Hits are enriched below; roughly 13% of the tested compounds scored in any of these assays.
HADH2 inhib: blocks human hydroxyacyl-CoA dehydrogenase type II | Q99714 | 73,000 compounds, 3.4% hits | Potency, µM (series often up to 57.1 µM), for the others: at the top dose activity change, negative = inhibition, hits mostly inhibitors | recombinant HADH2, NADH fluorescence, beta-hydroxybutyryl-CoA; note: potency is the fitted concentration of half-maximal effect; % is set by controls: 0 for no effect and ±100 for the full control effect; nearly all actives have a fitted effect of over 60% in size
Target sequence (Q99714 whole entry, looked up, one chain of several): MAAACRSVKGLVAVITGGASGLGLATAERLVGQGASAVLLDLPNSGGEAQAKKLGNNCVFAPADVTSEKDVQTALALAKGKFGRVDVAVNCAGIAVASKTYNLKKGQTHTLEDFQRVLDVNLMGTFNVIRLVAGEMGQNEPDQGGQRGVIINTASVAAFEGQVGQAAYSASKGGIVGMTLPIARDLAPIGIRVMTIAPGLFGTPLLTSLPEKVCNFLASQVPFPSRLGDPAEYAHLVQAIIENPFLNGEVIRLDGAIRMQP
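E. coli-expressed His-tagged HADH2 tested at 20 nM in alkaline Tris buffer (pH 9.0); oxidation of 90 uM beta-hydroxybutyryl-CoA with 1 mM NAD+ tracked fluorimetrically for 4 min.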
A350 autofl: A350 region autofluorescence; Compound autofluorescence, 340/450 nm, Alexa 350 dye-equivalents; active compounds read high; max dye-equivalent concentration, M; 59,000 compounds, 11% hits; AID 590; in the data active = max dye-equivalent concentration above about 10 nM; inconclusive = mostly about 1.1 nM to 9.6 nM
4-MU autofl: compounds fluorescent in 4-MU spectral region; compound autofluorescence, 340/450 nm, 4-MU equivalents; active compounds read high; max dye-equivalent concentration, M; 59,000 compounds, 11% hits; in the data active = max dye-equivalent concentration above about 10 nM; inconclusive = mostly about 1.1 nM to 9.6 nM
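Compounds in 100 mM Tris, pH 8.0, incubated 15 min at room temperature, then fluorescence read at 340 nm excitation/450 nm emission. Signal converted to 4-MU dye-equivalent concentration using an on-plate six-point 4-MU standard curve.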
AID923: qHTS Assay for Allosteric/Competitive Inhibitors of Caspase-1: Spectroscopic Profiling in AFC Spectral Region; Potency, µM (top dose mostly 57.5 µM), without a hit: at the top dose fluorescence increase, usual class: activators; 75,000 compounds, 1.1% hits; compound fluorescence, AFC spectral region (405/520 nm); AID 923, 2007; note: potency is the fitted concentration of half-maximal effect; 0% is about no effect
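Titrations up to 57 uM read every 20 sec for 3 min (405/520 nm) with 50 nM caspase 1 and 5 uM Ac-WEHD-AFC, pH 7.5 HEPES buffer. Fluorescence-vs-time intercept gave baseline, scaled against on-plate AFC standard.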
HSD17B inhib: blocks hydroxysteroid 17-beta dehydrogenase activity; recombinant HSD17B10, NADH fluorescence kinetic; 75,000 compounds, 7.6% hits; Potency, µM (top dose mostly 57.1 µM), for the others: at the top dose activity change, negative = inhibition, usual class: inhibitors; Q99714;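 note: the protocol describes HADH2 (HSD17B10) and not the HSD17B4 of the title; potency is the fitted concentration of half-maximal effect; % is set by controls: 0 for no effect and ±100 for the full control effect; nearly all actives have a fitted effect of over 70% in size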
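Activity followed as NADH fluorescence increase (ex 360, em 450 nm) every 30 seconds for 4 min, using final 90 uM beta-hydroxybutyryl CoA and 1 mM NAD+. Recombinant His-tagged enzyme, 20 nM, pH 9.0 Tris buffer, 15 min compound preincubation.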
Active calls of the source: *; i = inactive; ? = inconclusive; / = no result given; [ ] = another dose, or the depositor's remark. Unless noted, calls come from the whole dose curve; as a rule, active = well fitted curve in the direction sought with a large enough effect; inconclusive = small, poorly fitted or top-dose-only effect, or another doubt; inactive = no such curve, though single readings can be large; an effect the other way counts as inactive or inconclusive.

SMILES	HADH2 inhib	A350 autofl	4-MU autofl	AID923	HSD17B inhib
O=C(c1ccncc1)N1CCC2(CC1)CN(C(c1ccccc1)c1ccccc1)C2	-7%	i	i	0%	-2%
c1ccc2c(-c3nc4ncccc4o3)cccc2c1	25µM*	1.1e-06M*	8.5e-07M*	-1%	25µM*
O[C@@H](c1ccccc1)C1CCN(CCc2ccccc2)CC1	8%	/	/	0%	4%
COC(=O)c1ccc(NC(=O)c2ccc3c(c2)OCO3)cc1	9%	i	i	1%	-9%
COc1ccc(-n2c(=O)c(-c3cc(F)cc(F)c3)nc3cnc(N(C)C)nc32)cc1	-1%	?	?	?	-1%
CC(C(=O)NC1CCCC1)N(C(=O)c1snc(C(N)=O)c1N)c1ccc2c(c1)OCCO2 (centres undefined)	19%	2.4e-08M*	1.7e-08M*	1%	12%
CN1CCc2c(sc3c2c(=O)n(-c2ccccc2)c2nnc(SCc4ccc(F)cc4)n32)C1	?	1e-08M*	?	1%	?
N#CC1=C(N)N(c2ccccc2)C2=C(C(=O)CCC2)C1c1ccsc1 (centres undefined)	-2%	1.7e-08M*	1.6e-08M*	1%	?
C=CCc1ccccc1OC[C@H](O)CNC(C)C	-12%[25.6 µM]	i	i	4%[25.7 µM]	-2%[25.6 µM]
CCOC(=O)c1ccc(Oc2c(C)oc3c(CN4CCN(C)CC4)c(O)ccc3c2=O)cc1	20%	2.7e-06M*	1.8e-06M*	8%	32µM*
COc1ccccc1Oc1c(C)oc2c(CN3CCN(CCO)CC3)c(O)ccc2c1=O	?	2e-06M*	1.3e-06M*	7%	32µM*
CC(=O)N1CCC2(CCCN(c3ccc(-c4ccccc4)cc3)C2)CC1	-22%	i	i	4%	25µM*
COc1cc(C2N=C(c3ccccc3)NO2)cc(Br)c1O (centres undefined)	-11%	4.2e-08M*	3.4e-08M*	-1%	-3%
COc1ccc(C(=O)OCCN2C(=O)c3ccccc3C2=O)cc1OC	-2%	/	/	1%	-3%
C=C(C)[C@H]1CC=C(C)C(=O)C1	1%	/	/	1%	-10%
CC(C)=O	-2%	/	/	5%	4%
O=C1CC(c2ccc(F)cc2)Cc2nc(N3CCN(c4ccccc4)CC3)ncc21 (centres undefined)	?	?	2e-08M*	1%	60%
COCCCNC(=O)Cn1nc(-c2ccc(C)cc2)ccc1=O	-4%	?	i	0%	25µM*
O=C(NC1CCCCC1)N(CCN1CCOCC1)Cc1cc2cc3c(cc2[nH]c1=O)OCCO3	?	2.3e-07M*	2.4e-07M*	1%	25µM*
CC1C=CCCOC1c1ccccc1 (centres undefined)	2%[11.4 µM]	/	/	0%[11.5 µM]	0%[11.4 µM]
CCOc1ccc2c(c1)sc(=NC(=O)C1CC1)n2C	-28%	1.6e-08M*	1.5e-08M*	0%	?
CCOc1ccc(-c2nnc(-c3ccncc3)o2)cc1	14%	?	i	1%	32µM*
N#Cc1nc(-c2cccs2)oc1NCc1ccc2c(c1)OCO2	/	1.2e-07M*	1.1e-07M*	/	/
CCOC(=O)CNC(=O)CNC(=O)c1ccc(OC)cc1	/	i	i	/	/
Cc1ccc(C2CC(=O)c3cnc(N4CC(C)CC(C)C4)nc3C2)cc1 (centres undefined)	-4%	?	i	-1%	5%
Nc1nc2c(nc(Br)n2C2OC(CO)C(O)C2O)c(=O)[nH]1 (centres undefined)	/	/	/	-1%	8%
CCCC(C(=O)NC1CCCC1)N(Cc1cccs1)C(=O)c1snc(C(N)=O)c1N (centres undefined)	-5%	6e-08M*	7.8e-08M*	3%	25µM*
CC(=O)OCC(=O)[C@@]1(O)CC[C@H]2[C@@H]3CCC4=CC(=O)C=C[C@]4(C)[C@H]3[C@@H](O)C[C@@]21C	/	i	i	/	/
O=C(NCCCN1CCCC1)Nc1cccc2ccccc12	-21%	i	i	1%	32µM*
COc1cc(OC)cc(C(=O)N(Cc2cc3cc(C)ccc3[nH]c2=O)C(C)C)c1	1%	?	?	3%	?
